hERG WT inh: inhibitors of human wildtype KCNH2 potassium channel | actives 0.37% (n = 340,000) | AID 720551 | activity change, % at 1.84 µM | U2OS, BacMam KCNH2, thallium flux FluxOr; hits give low values | Q12809;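 active = maximum activity change below -70%; inconclusive = maximum activity change between -70% and -50%; inactive = maximum activity change above -50%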
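U2OS cells transduced with wild-type KCNH2 virus are loaded with FluxOr dye for 45 min, and thallium flux is measured in kinetic reads before and after stimulation buffer. Rate constants are normalized to DMSO controls.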
KCNH2 3.1 inh: inhibitors of human KCNH2 3.1 potassium channel isoform; actives 0.95% (n = 340,000); AID 720553; activity change, % (tested at about 1.8 µM); U2OS KCNH2 3.1, thallium flux FluxOr; hits give low values;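 active = maximum activity change below -70%; inconclusive = maximum activity change from -70% to -50%; inactive = maximum activity change above -50%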;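 note: thallium influx rate constant from kinetic fluorescence after stimulation buffer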
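Channel expression came from 3.1 mutant virus (1.77 x 10^8 /mL) applied to suspended U2OS cells for 4 h. Flux was tracked with FluxOr dye plus Red40 quencher, and kinetic rate constants normalized to controls.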
RXFP1 antagonist: antagonists of human relaxin receptor RXFP1; AID 1259400; HEK293-RXFP1, relaxin-stimulated cAMP HTRF, 30 min; hits give low values; actives 0.59% (n = 350,000); Q9HBX9; activity change, negative = inhibition, % at 57.5 µM;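 active = activity change of -60% or lower, but not beyond a set lower limit; inconclusive = change between -60% and -40%, or beyond the set limit; inactive = change above -40%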
Target sequence (Q9HBX9 whole entry, looked up): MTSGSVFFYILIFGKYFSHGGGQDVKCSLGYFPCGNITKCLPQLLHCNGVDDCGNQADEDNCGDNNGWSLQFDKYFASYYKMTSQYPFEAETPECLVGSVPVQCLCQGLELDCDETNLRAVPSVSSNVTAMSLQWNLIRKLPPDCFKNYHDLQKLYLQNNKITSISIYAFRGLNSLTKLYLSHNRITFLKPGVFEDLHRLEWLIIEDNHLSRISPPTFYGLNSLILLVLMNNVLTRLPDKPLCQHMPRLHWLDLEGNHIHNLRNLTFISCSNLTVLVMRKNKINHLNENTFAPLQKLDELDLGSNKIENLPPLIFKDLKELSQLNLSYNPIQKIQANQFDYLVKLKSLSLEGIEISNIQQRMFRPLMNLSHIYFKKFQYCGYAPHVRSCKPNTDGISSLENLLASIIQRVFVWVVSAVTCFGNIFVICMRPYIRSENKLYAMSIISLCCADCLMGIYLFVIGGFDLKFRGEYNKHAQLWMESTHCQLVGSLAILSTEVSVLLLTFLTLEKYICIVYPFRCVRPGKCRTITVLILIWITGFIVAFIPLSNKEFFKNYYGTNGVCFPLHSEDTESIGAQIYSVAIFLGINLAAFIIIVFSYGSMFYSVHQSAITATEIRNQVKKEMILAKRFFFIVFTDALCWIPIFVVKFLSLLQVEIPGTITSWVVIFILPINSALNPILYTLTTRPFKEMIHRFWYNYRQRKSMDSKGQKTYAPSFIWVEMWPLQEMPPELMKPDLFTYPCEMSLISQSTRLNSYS
RXFP1 agonist: activates the human relaxin receptor RXFP1. AID 2676. actives 0.3% (n = 370,000). Potency, µM (titrated, usually from 57.5 µM), usual class: activators. Q9HBX9. HEK293T-RXFP1 cAMP TR-FRET, 30 min; response scale: percent of porcine relaxin response, buffer zero; active = well fitted activation curve with a large enough effect; inconclusive = small, poorly fitted or top-dose-only effect; note: nearly all actives have a fitted effect of over 60% in size
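HEK293 cells stably expressing RXFP1, treated 30 min at 37C with compounds plus PDE4 inhibitor Ro 20174; cAMP measured by HTRF TR-FRET. Normalized to buffer and 29 nM porcine relaxin; EC50 by Hill fit.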
pAkt inh: blocks phosphorylation of Akt. Neuro2A IGF-stimulated pAkt S473 HTRF, 20 min; hits give low values. activity change, % for hits at 50 µM. actives 0.32% (n = 360,000); in the data active = activity change below about -80%; inconclusive = mostly about -51% to -80%
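Single-point screen (50 µM final compound) in Neuro2A cells stimulated 20 min with 6 nM IGF at 37 deg C. After lysis, Ser473-phosphorylated Akt read by HTRF (ex 330 nm, em 615/665 nm) as the 665/615 ratio.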
Large screens that a line does not name were inactive. Sampled rows, rich in hits. Any-hit rate of the full collection: about 1.7%.

CCc1c(C)nc(SCC(=O)N2CCN(c3ccccc3OC)CC2)[nH]c1=O	none
N#Cc1c(-c2cccc(Br)c2)cc(-c2cccnc2)nc1N	none (no result: RXFP1 antagonist)
O=C(NCc1nnc2c(C(F)(F)F)cc(Cl)cn12)c1ccc(Br)o1	RXFP1 agonist inconclusive
COC(=O)C[C@H]1C=C[C@@H](NS(=O)(=O)c2ccccc2)[C@@H](CO)O1	none (no result: hERG WT inh, KCNH2 3.1 inh, RXFP1 antagonist, RXFP1 agonist)
O=C1COc2cc(ccc2[N+](=O)[O-])Oc2ccc(cc2Cl)C(=O)CCCCO1	none (no result: RXFP1 antagonist)
O=[N+]([O-])c1ccccc1CN1CCN(Cc2ccc3ccccc3c2)CC1	KCNH2 3.1 inh -80.4
COCCCNCCCOc1ccc(Cl)cc1C(C)(C)C	RXFP1 antagonist inconclusive
CCN(Cc1ccccc1)S(=O)(=O)c1ccc2c(c1)NC(=O)CC(=O)N2	none (no result: hERG WT inh)
O=C(Cn1[nH]c(=O)c2ccccc2c1=O)OCC(=O)c1ccc(Br)cc1	RXFP1 antagonist -76.0
C=CCOc1c(Br)cc(CNc2ccc(NC(=O)CCC)cc2)cc1OCC	pAkt inh -100%
O=C(O)c1nc(NCCc2ccccc2)ncc1Cl	hERG WT inh -113, KCNH2 3.1 inh -180
Fc1cccc2sc(Nc3nnc(-c4ccccc4)o3)nc12	hERG WT inh -149.4
CN1C[C@@H]2C(c3ccc(C(F)(F)F)cc3)C3(c4ccc(C#N)cc4)CC2(C3)[C@H]1c1ccccc1 (stereo partly drawn)	hERG WT inh -102.1, KCNH2 3.1 inh -91.6 (no result: RXFP1 antagonist)
COCCNC(=O)NC(=O)COC(=O)C12CC3CC(CC(NC(C)=O)(C3)C1)C2	RXFP1 agonist inconclusive
CCCn1c(N2CCN(Cc3ccc(Cl)cc3)CC2)nc2ccccc21	KCNH2 3.1 inh -79.0
CC1CC(C)CN(S(=O)(=O)c2ccc3c(c2)oc(=O)n3CC(=O)NCc2cccnc2)C1 (stereo not drawn)	hERG WT inh -157.0
CCn1c(N2CCN(Cc3ccc([N+](=O)[O-])cc3)CC2)nc2ccccc21	hERG WT inh -86.8, KCNH2 3.1 inh -94.1
CCOc1ccc(NC(=O)CSc2ccc3nnc(-c4cccnc4)n3n2)cc1	RXFP1 agonist 25µM
O=C(NCCCN1CCCC1)c1cccc(N2CCCC2=O)c1	none
O=C(c1cc(Cl)nc2ccccc12)N1CCN(S(=O)(=O)c2cccc(C(F)(F)F)c2)CC1	RXFP1 antagonist -77
Oc1c(C=NCc2ccncc2)sc2ccccc12	pAkt inh -103%
CC1=NN(c2ccccc2)C(=O)C1C=Nc1ccc(N(C)C)cc1 (stereo not drawn)	RXFP1 antagonist -69
O=C(CCCCCn1c(=S)[nH]c2ccc(N3CCOCC3)cc2c1=O)NCc1ccccc1Cl	RXFP1 antagonist -103.9, RXFP1 agonist inconclusive
COc1ccc(NC(=O)CN(C)C(=O)c2cc(S(=O)(=O)N3CCCCCC3)ccc2OC)cc1	RXFP1 antagonist -72.1
c1ccc(Cn2c(CNc3nc4ccccc4n3CCN3CCOCC3)nc3ccccc32)cc1	KCNH2 3.1 inh -85 (no result: pAkt inh)
COC(=O)c1ccc(S(=O)(=O)N2CCCN(Cc3cccc(Br)c3F)CC2)n1C	none
COc1cc(OC)cc(-c2nnc(Nc3nc4c(F)cccc4s3)o2)c1	none
Cc1ccc(-c2nc(N)sc2-c2ccccc2)cc1C	RXFP1 antagonist -83.8
CCOC(=O)CSc1nnc(-c2ccc(S(=O)(=O)N3CCC(C)CC3)cc2)o1	none
CC(C)c1ccc(/C=C2\SC(N3CCCC3)=NC2=O)cc1	none
CC(=O)Nc1ccc(-c2ccnc(-c3ccc(NC(C)=O)cc3)n2)cc1	none
Cc1ccc([C@H]2N[C@]3(CCCN(Cc4cccn4C)C3=O)[C@H]3C(=O)N(Cc4ccccc4)C(=O)[C@@H]23)cc1	hERG WT inh -71 (no result: RXFP1 agonist)
COCCN(C(=O)CSc1nnc(-c2ccc(F)cc2)n1N)c1c(N)n(CC(C)C)c(=O)[nH]c1=O	none (no result: RXFP1 agonist)
CC1(C)CC(=O)C2=C(C1)c1c(ccc3ccccc13)NC2c1cc([N+](=O)[O-])cc([N+](=O)[O-])c1O (stereo not drawn)	RXFP1 antagonist -72.3
CC1CCCN(C(=O)c2ccc3c(=O)n(C4CCCC4)c(=S)[nH]c3c2)C1 (stereo not drawn)	none
O=C1/C(=C/c2ccc(O)cc2)SC(=S)N1CC1CCCO1 (stereo not drawn)	RXFP1 antagonist -73.2
O=C(Nc1ccnn1C1CCN(Cc2ccc(Cl)cc2)CC1)C1CCCC1	none
Cc1ccc(CC#N)c(-c2c(CC#N)ccc(C)c2C)c1C	none (no result: RXFP1 agonist)
CC1(C)O[C@@H]2C[C@H]3[C@@H]4CCC5=CC(=O)C=C[C@]5(C)[C@@H]4[C@@H](O)C[C@]3(C)[C@]2(C(=O)CO)O1	none (no result: hERG WT inh, KCNH2 3.1 inh, RXFP1 agonist, pAkt inh)
N#Cc1cccc(Oc2ccc(S(=O)(=O)N3CCCC3)cn2)c1	hERG WT inh -88.7, KCNH2 3.1 inh inconclusive
COc1ccc(NC(=O)c2cccn2-c2nnc(N3CCCCC3)s2)c(OC)c1	none (no result: hERG WT inh, KCNH2 3.1 inh, pAkt inh)
O=C(C1=C(O)C(=O)N(c2nccs2)C1c1ccccc1)c1cc2ccccc2o1 (stereo not drawn)	RXFP1 agonist 15.8µM
COc1ccc(CCNC(=O)c2cccc(Br)c2)cc1OC	none
C/C=C/c1ccc(OCC(O)CN2CCCCC2CC)c(OC)c1 (stereo not drawn)	none
Cc1ccc(-c2ccc3nnc(SCC(=O)NCC4CCCO4)n3n2)cc1 (stereo not drawn)	RXFP1 agonist 25.1µM
COCC(=O)N(C)[C@H]1C[C@H]2c3[nH]c4ccccc4c3CCN2C(=O)[C@H]1[C@H](C)O	none (no result: RXFP1 agonist)
CCOC(=O)c1sc(=NC(=O)c2ccc(C)cc2)n(C)c1C	none
CCOc1ccc2nc(Cl)c(C3CC(c4ccc(OC)cc4)=NN3S(C)(=O)=O)cc2c1 (stereo not drawn)	none (no result: hERG WT inh, KCNH2 3.1 inh, pAkt inh)
OC1(c2cccc(C(F)(F)F)c2)CCN(c2ncnc3c2[nH]c2ccc(F)cc23)CC1	RXFP1 antagonist -89
Cc1cccc(NC(=O)NNC(=O)c2cc3ccccc3cc2O)c1C	RXFP1 antagonist -66
Cc1cc(OC(=O)c2ccccc2Cl)cc(=O)n1C	none
Cc1cc(NC(=O)C(C)SCC(=O)Nc2cc(Cl)ccc2N2CCN(C)CC2)no1 (stereo not drawn)	none
Cc1ccc(C(=O)N/C(=C\c2cccs2)C(=O)NCCCn2ccnc2)cc1	hERG WT inh -180.8, KCNH2 3.1 inh -99.2
COC(=O)CSc1nc(-c2ccc(C)cc2)c2c(c1C#N)CCCC2	KCNH2 3.1 inh -72.6
O=C(Nc1c2c(nn1-c1ccc([N+](=O)[O-])cc1)CS(=O)(=O)C2)c1ccccc1F	none
Cn1c(=O)[nH]c(=O)c2c1nc(SCCN1CCCCC1)n2Cc1ccccc1	KCNH2 3.1 inh -73.6
CCC(C)(C)NC(=O)Cn1c(=O)oc2cc(S(=O)(=O)N3CC(C)CC(C)C3)ccc21 (stereo not drawn)	none
O=C(Cn1[nH]c(=O)c2ccccc2c1=O)NNC(=O)c1ccccc1	hERG WT inh -269.8
CC(C)N(C)c1ncnc2c1ncn2[C@H]1CN(Cc2ccco2)C[C@@H](CO)O1	none (no result: hERG WT inh, KCNH2 3.1 inh, RXFP1 antagonist, RXFP1 agonist)
Clc1cccc(-c2nc(NCCN3CCOCC3)c3ccccc3n2)c1	none
N#C/C(=C\c1cn(Cc2ccc(C#N)cc2)c2ccccc12)C(=O)NCc1cccs1	KCNH2 3.1 inh -85.8
CCOC(=O)N1CCN(c2ncnc3c2[nH]c2ccc(F)cc23)CC1	none
Cc1cc(NC(=O)c2ccc(Cl)cc2)n(CCOC(=O)c2ccc(Cl)cc2)n1	hERG WT inh -98

Source: PubChem (National Center for Advancing Translational Sciences (NCATS))
